Results on 9 molecules are retold here after PubChem BioAssay.

Assay [1] can be described thus: E. coli DRC41 culture turbidity changes, primary screen, E. coli filamentation inducer project, strain DRC41, OD650, 48 h (AID 1152).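 Note: E. coli MC1000 strain DRC41 lacking acrAB efflux pump and sulA.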 As to conditions: E. coli DRC41 (acrAB sulA), higher = more signal, called active from +8 up or from −8 down.
The nature of assay [2]: small-molecule binders of probe aLefty1, primary screen, biochemical, small-molecule microarray, 635/667 nm fluorescence (AID 1153).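 Note: score merges spot fluorescence with signal-to-noise ratio from the scanned slide images.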 As to conditions: higher = more signal.
A short description of assay [3]: PSAC antagonists in infected red cells, primary screen, cell-based, P. falciparum Indochina, OD700, 1 h (AID 1154). As to conditions: P. falciparum Indochina infected RBC osmotic lysis, higher = more signal, called active from +8 up or from −8 down.
Assay [4] is described as follows: PSAC antagonists in infected red cells, primary screen, cell-based, P. falciparum Indochina, OD700, 2 h (AID 1155).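 Note: lysis reports solute entry through the parasite surface anion channel PSAC; channel blockers reduce lysis of infected cells.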 The following applies: P. falciparum Indochina infected erythrocytes, osmotic lysis OD700; higher = more signal, called active from +8 up or from −8 down.
Assay [5] in a line: osmotic lysis modulators in infected erythrocytes, primary screen, PSAC antagonist project, cell-based, P. falciparum Indochina, OD700, 3 h (AID 1156). The following applies: higher = more signal, called active from +8 up or from −8 down.
A short description of assay [6]: PSAC antagonists in infected red cells, primary screen, cell-based, P. falciparum Indochina, OD700, 18 h (AID 1157). The following applies: P. falciparum Indochina infected erythrocytes, osmotic lysis OD700, 18 h; higher = more signal, called active from +8 up or from −8 down.
A short description of assay [7]: modulators of S6 phosphorylation in cells, primary screen, cell-based, A549, cytoblot, luminescence, serum-stimulated (AID 1158).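 Note: serum-stimulated A549 lung adenocarcinoma cells; signal is phosphorylated S6 detected by cytoblot immunostaining with HRP secondary.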 The following applies: A549 phospho-S6 cytoblot, 5 h, higher = more signal.
The target of assay [8] is NADPH oxidase 2 (Homo sapiens) (UniProt P04839). The experiment in a line: NOX2-dependent H2O2 signal modulators, primary screen, NOX inhibitor project, cell-based, HEK293-NOX2, PMA-stimulated, Amplex Red fluorescence (AID 1159). Note: test concentration not given here. As to conditions: 45 min, higher = more signal, called active from +8 up or from −8 down.
Assay [9] has as its target NADPH oxidase 4 (Homo sapiens) (UniProt Q9NPH5). The experiment in a line: NOX4-dependent H2O2 signal modulators, primary screen, NOX inhibitor project, cell-based, HEK293-NOX4, tetracycline-induced, Amplex Red fluorescence (AID 1160). The following applies: 45 min, higher = more signal, called active from +8 up or from −8 down.
For assay [10], the target named is NADPH oxidase 5 (Homo sapiens) (UniProt Q96PH1). The experiment in a line: NOX5-dependent H2O2 signal modulators, primary screen, NOX inhibitor project, cell-based, HEK293-NOX5, Amplex Red fluorescence (AID 1161). The following applies: HEK293-NOX5, ionomycin, 45 min, higher = more signal.
The nature of assay [11]: A549 cell viability effects, profiling panel, calcein-AM fluorescence, 48 h, basal (AID 1162). Note: test concentration not given here. As to conditions: higher = more signal.
Assay [12] is described as follows: adipocyte viability effects, profiling panel, cell-based, 3T3-L1 adipocytes, calcein-AM fluorescence, 48 h, basal (AID 1163). Note: test concentration not given here. The following applies: 3T3-L1 adipocytes viability, higher = more signal.
Assay [13] can be described thus: HepG2 cell viability effects, profiling panel, calcein-AM fluorescence, 48 h, basal (AID 1164). Note: test concentration not given here. As to conditions: higher = more signal.
Assay [14] in a line: MM1S cell viability effects, profiling panel, calcein-AM fluorescence, 48 h, basal (AID 1165).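 Note: viability of MM1S multiple myeloma cells under basal unstimulated conditions; test concentration not given here.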 As to conditions: higher = more signal.
The nature of assay [15]: basal RPMI8226 viability, no added stimulus, profiling panel, cell-based, calcein-AM fluorescence, 48 h, PK04 Diversity Set (AID 1166).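 Note: cells grown under basal conditions without added stimulus; test concentration not given here.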 The following applies: RPMI8226 myeloma viability, higher = more signal.
Assay [16] in a line: basal HepG2 mitochondrial membrane potential changes, profiling panel, cell-based, JC-1 fluorescence, 24 h, 100 nL compound (AID 1167). Note: test concentration not given here. As to conditions: higher = more signal.
Assay [17] in a line: basal 3T3-L1 adipocyte mitochondrial potential changes, profiling panel, cell-based, JC-1 fluorescence, 3T3-L1 adipocytes, 24 h, 100 nL compound (AID 1168). Note: test concentration not given here. As to conditions: JC-1 mitochondrial fluorescence, higher = more signal, called active from +8 up or from −8 down.
The nature of assay [18]: basal RPMI8226 mitochondrial membrane potential changes, profiling panel, cell-based, JC-1 fluorescence, 24 h, 100 nL compound (AID 1169). Note: test concentration not given here. The following applies: RPMI8226 myeloma, JC-1 mitochondrial potential fluorescence, higher = more signal.
The nature of assay [19]: basal MM1S mitochondrial membrane potential changes, profiling panel, cell-based, JC-1 fluorescence, 24 h, 100 nL compound (AID 1170). Note: test concentration not given here. The following applies: higher = more signal.
The nature of assay [20]: A549 lung cancer cell viability effects, profiling panel, resazurin fluorescence, 24 h, PK04 Diversity Set (AID 1171). Note: test concentration not given here. The following applies: higher = more signal, called active from +8 up or from −8 down. For orientation: Resazurin is reduced to fluorescent resorufin, in cell work by metabolically active cells.

Active and inactive are the calls of the source.

Sequence of NADPH oxidase 2 (Homo sapiens) (P04839 whole entry, looked up): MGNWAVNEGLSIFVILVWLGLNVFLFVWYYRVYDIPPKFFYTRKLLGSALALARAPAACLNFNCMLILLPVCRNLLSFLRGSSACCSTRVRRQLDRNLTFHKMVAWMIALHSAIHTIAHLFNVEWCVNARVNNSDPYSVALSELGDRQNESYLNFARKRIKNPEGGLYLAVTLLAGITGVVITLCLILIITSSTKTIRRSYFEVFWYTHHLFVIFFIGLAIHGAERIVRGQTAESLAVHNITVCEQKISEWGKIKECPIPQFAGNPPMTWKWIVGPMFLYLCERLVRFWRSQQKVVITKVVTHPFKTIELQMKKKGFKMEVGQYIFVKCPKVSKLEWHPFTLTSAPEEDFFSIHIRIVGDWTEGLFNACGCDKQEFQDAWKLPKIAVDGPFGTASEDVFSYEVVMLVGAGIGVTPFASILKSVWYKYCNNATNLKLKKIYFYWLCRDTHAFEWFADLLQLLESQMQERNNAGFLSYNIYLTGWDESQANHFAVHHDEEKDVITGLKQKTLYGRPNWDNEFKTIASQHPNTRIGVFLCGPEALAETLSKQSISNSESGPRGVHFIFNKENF
Sequence of NADPH oxidase 4 (Homo sapiens) (Q9NPH5 whole entry, looked up): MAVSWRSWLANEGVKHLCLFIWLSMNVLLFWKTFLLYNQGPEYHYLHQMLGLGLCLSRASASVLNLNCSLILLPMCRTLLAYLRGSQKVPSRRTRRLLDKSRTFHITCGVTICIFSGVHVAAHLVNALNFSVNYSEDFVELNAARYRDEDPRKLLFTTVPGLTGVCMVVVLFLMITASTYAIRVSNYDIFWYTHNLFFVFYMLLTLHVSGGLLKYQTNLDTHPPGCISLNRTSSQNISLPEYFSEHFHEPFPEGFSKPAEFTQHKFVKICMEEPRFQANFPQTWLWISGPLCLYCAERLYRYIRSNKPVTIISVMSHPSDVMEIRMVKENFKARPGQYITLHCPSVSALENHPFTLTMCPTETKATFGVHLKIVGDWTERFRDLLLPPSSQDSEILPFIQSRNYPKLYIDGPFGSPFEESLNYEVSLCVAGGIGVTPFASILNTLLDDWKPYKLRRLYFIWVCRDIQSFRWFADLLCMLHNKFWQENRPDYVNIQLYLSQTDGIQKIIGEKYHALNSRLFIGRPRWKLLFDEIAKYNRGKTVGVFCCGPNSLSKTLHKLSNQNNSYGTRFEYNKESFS
Sequence of NADPH oxidase 5 (Homo sapiens) (Q96PH1 whole entry, looked up): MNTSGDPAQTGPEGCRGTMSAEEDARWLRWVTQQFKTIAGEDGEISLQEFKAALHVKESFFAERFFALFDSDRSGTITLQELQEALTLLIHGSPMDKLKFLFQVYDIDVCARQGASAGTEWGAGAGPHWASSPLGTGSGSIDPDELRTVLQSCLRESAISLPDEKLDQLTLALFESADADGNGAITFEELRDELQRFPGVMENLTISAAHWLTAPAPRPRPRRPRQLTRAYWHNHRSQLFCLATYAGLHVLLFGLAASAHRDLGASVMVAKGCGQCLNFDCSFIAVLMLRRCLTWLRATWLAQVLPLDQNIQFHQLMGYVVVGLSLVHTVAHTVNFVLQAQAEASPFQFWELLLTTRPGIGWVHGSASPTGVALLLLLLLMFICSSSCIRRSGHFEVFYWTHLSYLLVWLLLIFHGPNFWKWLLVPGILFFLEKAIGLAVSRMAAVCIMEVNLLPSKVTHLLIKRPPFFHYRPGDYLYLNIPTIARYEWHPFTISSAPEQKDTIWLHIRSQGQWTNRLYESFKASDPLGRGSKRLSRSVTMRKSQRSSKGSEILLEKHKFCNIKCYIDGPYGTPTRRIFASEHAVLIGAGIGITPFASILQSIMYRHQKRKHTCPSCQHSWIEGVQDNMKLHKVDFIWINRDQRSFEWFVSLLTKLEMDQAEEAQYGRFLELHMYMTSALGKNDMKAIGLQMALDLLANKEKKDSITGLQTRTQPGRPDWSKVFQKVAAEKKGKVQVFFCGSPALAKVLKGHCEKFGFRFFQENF

With `[N-]=[N+]=NCc1ccccc1[C@@H]1OC(c2ccc(OCCCO)cc2)=N[C@]1(CCS(=O)(=O)c1ccccc1)C(=O)NCCN1CCOCC1`, the z-score is 0.36 (inactive) in [1]; 24 (active) in assay [3]; 6.42 (inactive) in assay [4]; 0.854 (inactive) in assay [5]; 0.763 (inactive) in assay [6]; -0.291 in assay [7]. Besides, the z-score in [8] was 0.961 (inactive); in [9], 1.92 (inactive); in assay [10], 2.34; in assay [11], 1.68; in [12], -0.0282; in [13] it was 1.61. The z-score was 0.377 in [14]; 0.501 in assay [15]; 0.374 in assay [16]; 0.995 (inactive) in assay [17]; 0.127 in [18]; -0.806 in [19]. In assay [20], the z-score was -0.597 (inactive). This molecule gave a composite z-score in assay [2] of 0.461.

Turning to `O=C1[C@H]2C=C(Br)[C@H](C[C@@H]2OCCCCO)[C@@]12CO2`, the z-score was -1.11 (inactive) in assay [1]; 1.31 (inactive) in [3]; 0.317 (inactive) in [4]; 1.17 (inactive) in assay [5]; -0.0393 (inactive) in assay [6]; -0.401 in assay [7]. The z-score was 0.45 (inactive) in assay [8]; 0.602 (inactive) in [9]; 0.188 in assay [10]; -0.0982 in [11]; -1.26 in assay [12]; -0.141 in assay [13]. Further, the z-score in [14] is -0.723; in [15], -2.13; in assay [16] it was -1.48; in assay [17] it was 0.026 (inactive); in [18], -0.88; in assay [19] it was -0.147. In addition, the z-score in [20] was -0.621 (inactive). Also, the composite z-score in [2] came out at 0.0911.

Turning to `CN1C(=O)C2C=CC(C(O)c3ccc(I)cc3)N(N3CCCCC3)C2C1=O` (stereo not given), the z-score is -2.04 (inactive) in assay [1]; 4.08 (inactive) in assay [3]; 0.399 (inactive) in assay [4]; 1.33 (inactive) in assay [5]; 0.701 (inactive) in [6]; -1.04 in assay [7]. Besides, the z-score in assay [8] is -0.229 (inactive); in [9] it was -2.14 (inactive); in [10], -1.63; in assay [11], -0.481; in assay [12], -0.111; in [13], -0.619. The z-score in assay [14] is -3.7; in [15] it was -0.955; in [16] it was -0.62; in [17] it was -0.435 (inactive); in [18], -0.484; in assay [19], -0.624. Also, the z-score in assay [20] was -0.799 (inactive). The molecule further showed a composite z-score in assay [2] of 0.699.

With `C=CCNC(=O)[C@H]1[C@@H]2C(=O)O[C@@H](c3ccccc3)[C@@H](c3ccccc3)N2[C@@H](c2ccc(O)cc2)[C@]12C(=O)N(C(=O)OCCOC)c1ccc(C#CCNC(N)=O)cc12`, the z-score in [1] was -0.929 (inactive); in assay [3], 1.78 (inactive); in assay [4] it was 0.441 (inactive); in [5] it was -0.627 (inactive); in assay [6], 0.0898 (inactive); in assay [7], -0.272. Further, the z-score is 1.28 (inactive) in assay [8]; 0.291 (inactive) in [9]; 0.383 in assay [10]; -0.755 in assay [11]; 0.0896 in [12]; 0.264 in assay [13]. Also, the z-score is -0.303 in assay [14]; -0.479 in [15]; -1.33 in [16]; 0.817 (inactive) in assay [17]; -0.294 in assay [18]; 0.179 in [19]. For the same molecule, the z-score in [20] was -0.157 (inactive). Further, the composite z-score in [2] was 0.378.

`C=CCOC(=O)[C@@H]1[C@H]2C(=O)O[C@H](c3ccccc3)[C@H](c3ccccc3)N2[C@H](c2ccc(OCCOC(=O)[C@@H]3C[C@@H]4C(=O)N5CCC[C@H]5C(=O)N4[C@@H]3c3ccc(O)cc3)cc2)[C@@]12C(=O)Nc1ccc(I)cc12`: the z-score in [1] is 2.52 (inactive); in assay [3] it was 2.19 (inactive); in assay [4] it was 0.727 (inactive); in [5], 2.43 (inactive); in [6], -1.31 (inactive); in assay [7] it was 3.17. In addition, the z-score in [8] is 1.32 (inactive); in assay [9], 0.808 (inactive); in assay [10], 1.69; in assay [11], 1.87; in assay [12] it was 1.24; in assay [13] it was 0.502. For the same molecule, the z-score was -0.573 in [14]; 0.278 in [15]; -1.6 in [16]; 0.231 (inactive) in assay [17]; -0.752 in [18]; -1.25 in assay [19]. Besides, the z-score in [20] is -0.248 (inactive). The molecule also returned a composite z-score in assay [2] of 0.365.

For the molecule `COCCn1c(C(=O)N2CCCC2)cc2c1C[C@H]1CN(C(=O)c3ccccc3)[C@@](Cc3ccc(F)cc3)(C(=O)OC)[C@@H]21`, the z-score in assay [1] is -1.33 (inactive); in [3], 1.15 (inactive); in assay [4] it was 0.137 (inactive); in assay [5] it was 2.62 (inactive); in assay [6], 0.642 (inactive); in assay [7], -0.0267. The z-score in [8] is 0.236 (inactive); in [9], 0.191 (inactive); in assay [10], -4.43; in assay [11], -1.27; in [12] it was 0.25; in assay [13], -0.366. The z-score is -1.21 in [14]; -1.22 in assay [15]; 0.584 in [16]; -0.757 (inactive) in assay [17]; -0.37 in assay [18]; -1.37 in assay [19]. The z-score in [20] was 0.409 (inactive). In [2], the composite z-score turned out to be 0.237.

As to `C=CC[C@]1(C(=O)NCCCOC)N=C(c2ccc(OCCCO)cc2)O[C@H]1c1ccccc1N=[N+]=[N-]`, the z-score in assay [1] was 0.239 (inactive); in assay [3], 33.6 (active); in assay [4] it was 32.2 (active); in assay [5] it was 3.35 (inactive); in assay [6], 8.48 (active); in assay [7], -0.403. Moreover, the z-score was -1.06 (inactive) in assay [8]; 1.33 (inactive) in assay [9]; -0.678 in assay [10]; -0.707 in assay [11]; 0.346 in [12]; 0.0592 in [13]. The z-score in [14] was -1.78; in [15], -1.47; in [16] it was 0.111; in assay [17] it was 1.06 (inactive); in assay [18], -0.68; in [19] it was -0.114. For the same molecule, the z-score in [20] is 0.393 (inactive). Also, in assay [2], the composite z-score is 0.479.

Take `COc1ccc([Si](C)(C)[C@H]2[C@H](CC(=O)N3CCC[C@H]3CO)O[C@@]3(C(=O)N(Cc4cccc(N5C(=O)c6cccc7cccc5c67)c4)c4ccccc43)[C@@H]2C)cc1`: the z-score in assay [1] is -0.577 (inactive); in [3], 7.61 (inactive); in assay [4], 0.753 (inactive); in assay [5], 0.442 (inactive); in assay [6], 0.623 (inactive); in [7] it was -0.366. Besides, the z-score in [8] was 1.35 (inactive); in assay [9], -0.292 (inactive); in assay [10], 4.06; in assay [11], -0.577; in [12] it was 0.453; in assay [13] it was -0.507. In addition, the z-score was -1.99 in assay [14]; -3.99 in assay [15]; 1.12 in [16]; -0.69 (inactive) in [17]; -1.12 in assay [18]; -0.388 in [19]. Also, the z-score in [20] is -0.892 (inactive). In addition, in assay [2], the composite z-score turned out to be 0.302.

In the case of `CN(C)C(=O)[C@@]1(Cc2ccccc2)N=C(c2ccc(OCCCO)cc2)O[C@H]1c1ccccc1N=[N+]=[N-]`, the z-score in assay [1] was 0.89 (inactive); in assay [3], 30.4 (active); in assay [4], 27.4 (active); in [5], 2.05 (inactive); in assay [6] it was 7.06 (inactive); in [7], 1.33. Also, the z-score was -1.93 (inactive) in [8]; 0.891 (inactive) in assay [9]; -1.22 in [10]; -1.45 in assay [11]; 1.22 in assay [12]; -1.84 in assay [13]. For the same molecule, the z-score is -2.53 in assay [14]; -3.91 in assay [15]; 1.48 in assay [16]; 1.17 (inactive) in assay [17]; -0.981 in [18]; -2.53 in [19]. In assay [20], the z-score was -1.63 (inactive). The composite z-score in [2] was 0.737.
